This is a sample that favours compounds with a hit; in the whole collection about 8% have one here.
HCMV inh: human cytomegalovirus inhibition; activity change, negative = inhibition, % at 57.5 µM; HFF cells, HCMV-luciferase reporter, 72 h; active compounds read low; 4.5% of 410,000 active; in the data active = activity change below about -60%; inconclusive = no clear call, values can overlap the other calls; inactive = above about -39%; also: % is scaled to controls: 0 for no effect and ±100 for the full control effect
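Cell-based, HFFs, 1000 cells/well, 16 h 37C; cpds in DMSO + HCMV-luc, MOI 1 PFU/cell; 72 h 37C; OneGlo luminescence after 5 min RT; norm. to buffer vs Salinomycin 10uM.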
FMDV inh: antivirals against foot and mouth disease virus | FMDV antiviral cell-based qHTS | Potency, µM (highest dose often 57.9 µM), without a hit: top-dose activity change, negative = inhibition, actives largely listed as inhibitors | 1.2% of 410,000 active; calls by dose curve; tested in HEK293T cells; also: read-out not given here; potency is read from the fitted curve at half-maximal effect; % is scaled to controls: 0 for no effect and ±100 for the full control effect; nearly all actives have a fitted effect of over 45% in size
HCV inhibitor: blocks hepatitis C virus. Huh7.5.1 HCVcc-Cre infection, luciferase reporter, 44 h. Potency, µM (doses to about 41.8 µM), inactives show top-dose activity change, negative = inhibition, most hits filed as inhibitors. 3.4% of 340,000 active; active = well fitted inhibition curve with a large enough effect; inconclusive = small, poorly fitted or top-dose-only effect, or another doubt; inactive = no such curve, though single readings can be large or run the other way; also: potency is read from the fitted curve at half-maximal effect; % is scaled to controls: 0 for no effect and ±100 for the full control effect
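Antiviral activity was scored by luciferase reporter output from cells infected with HCVcc-Cre (~0.5 moi) in presence of compound, 44 h infection period, cells seeded 1,000/well 4 h prior.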
SARS PLP yeast: blocks SARS-CoV papain-like protease in a yeast assay; AID 485353; 0.19% of 330,000 active; S. cerevisiae expressing SARS-CoV PLpro, growth rescue; Potency, µM (highest dose often 32.9 µM), for the others: top-dose activity, positive = growth rescue, most hits filed as activators; calls by dose curve; also: potency is read from the fitted curve at half-maximal effect; 0% is about no effect; nearly all actives have a fitted effect of over 55% in size
Lassa entry inh: blocks Lassa virus binding to or entry into cells | Potency, µM (series often up to 37.9 µM), for the others: at the highest dose activity change, negative = inhibition, actives largely listed as inhibitors | 1.2% of 300,000 active | Lassa virus pseudotype entry inhibition, cell reporter; calls by dose curve; tested in HEK293 cells; also: potency is read from the fitted curve at half-maximal effect; % is scaled to controls: 0 for no effect and ±100 for the full control effect; nearly all actives have a fitted effect of over 50% in size
Marburg entry inh: inhibitors of Marburg virus binding or cell entry; 1.8% of 300,000 active; Marburg virus pseudotyped entry inhibition, cell reporter; Potency, µM (titrated, usually from 37.8 µM), inactives show at the highest dose activity change, negative = inhibition, hits mostly inhibitors; calls by dose curve; tested in HEK293 cells; also: potency is read from the fitted curve at half-maximal effect; % is scaled to controls: 0 for no effect and ±100 for the full control effect
* marks the source's active call; other numbers are inactive results; ? = inconclusive; . = no result shown; ! = not active in a repeat; [ ] = dose if it differs, or a comment.

SMILES	HCMV inh	FMDV inh	HCV inhibitor	SARS PLP yeast	Lassa entry inh	Marburg entry inh
Cc1cccc(C)c1Nc1oc(-c2ccccc2)nc1-c1ccccc1	.	.	.	.	.	-26%[14.2 µM]
COCCn1cnc2c(c1=O)c1nc3ccccc3nc1n2/N=C/c1cccc(OC)c1	-30	28µM*	4%	-2%	?	?
CCc1ccccc1NC(=O)CSc1ccsc1[N+](=O)[O-]	-66*	?	?	-1%	16%	-1%
NCc1ccc(-c2nc(-c3ccc(Cl)c(O)c3)c(-c3ccncc3)[nH]2)cc1	.	.	.	.	-19%	.
CCOC(=O)c1cc2c(=O)n3ccccc3nc2n(Cc2ccco2)c1=NC(=O)c1ccc(C(C)(C)C)cc1	-2	?	.	.	29%[46.1 µM]	29%[46.1 µM]
CCOc1ccc(NC(=O)CCc2c(C)nc3cc(-c4ccc(Cl)cc4)nn3c2C)cc1	-30	?	.	.	?	-24%[46.1 µM]
Cc1ccnc(NC(=O)CCCc2c[nH]c3ccccc23)c1	-101*	11%	-14%	3%	0%[46.1 µM]	11%[46.1 µM]
FC(F)(F)c1ccccc1-c1nc(NC2CCNCC2)c2ccccc2n1	.	-14%	.	.	.	.
CC(=O)N(C)c1ccc(NC(=O)Nc2ccc(C)c(C)c2)cc1	-16	-3%	?	2%	-17%[46.1 µM]	?
O=C(CCS(=O)(=O)c1cc2c(cc1Cl)NC(=O)CO2)NCCc1ccccc1	-104*!	-11%	0%	-3%	1%[46.1 µM]	3%[46.1 µM]
O=C(CSc1nc2ccccc2c(=O)n1-c1ccc(F)c(Cl)c1)Nc1ccc2c(c1)CCC2	-28	-8%	.	.	.	.
CN(CC(=O)Nc1cc([N+](=O)[O-])ccc1Cl)Cc1ccc(Br)cc1	-13	-1%	?	-10%	8%	-20%
CCN1CCCC1CNC(=O)c1ccc(Sc2ccc(F)cc2)c([N+](=O)[O-])c1 (stereo not drawn)	-18	-8%	6.3µM*	-1%	.	6.3µM*
COc1ccc(OC)c(C2=NOC(C(=O)N3CCCc4ccccc43)C2)c1 (stereo not drawn)	-60*	-4%	?	4%	4%	17%
Cc1ccc(NC(=S)Nc2ccc(S(=O)(=O)N3CCOCC3)cc2)cc1S(=O)(=O)N1CCOCC1	?	-6%	-76%	2%	11µM*	-1%[46.1 µM]
O=C(Nc1ccc(Cl)cn1)c1cccc(F)c1	79	14%	?	13%	2%	?
CC(=O)c1ccc(N2Cc3ccccc3C2=NC(=O)c2cccs2)cc1	196	2%	?	-13%	7.9µM*	?
Cc1ccc(N(C(=O)Cn2nnc3ccccc32)C(C(=O)NCc2ccccc2)c2ccccn2)cc1 (stereo not drawn)	?	3%	-28%	7%	-16%	?
COc1ccc2nc(NC(=O)C3CCN(S(=O)(=O)c4cccc5nsnc45)CC3)sc2c1	-75*	7.9µM*	?	4%	4.6µM*	?
Cc1cc(-c2ccc(NS(=O)(=O)c3ccccc3)c(C)c2)ccc1NS(=O)(=O)c1ccccc1	15	-1%	8.9µM*	.	?	?
Cn1c(SCC(=O)N2c3ccccc3Sc3ccccc32)nc2ccccc21	?	-26%	4%	-5%	-15%	-52%
CCC(=O)N1CCN(c2nc(C)nc3sc(C)c(C)c23)CC1	-68*	.	?	-8%	-6%	5%
C=CCOCCN1C(=O)C2C(c3ccccc3)C=CC(c3ccccc3)C2C1=O (stereo not drawn)	-38	?	-6%	.	24%	?
CCSc1ccccc1C(=O)N1CCN(c2nc3ccccc3s2)CC1	-67*	?	.	.	-26%[46.1 µM]	.
CCCN1CCN(CCCNC(=S)Nc2ccc3nc(N4CCN(CC)CC4)cc(C)c3c2)CC1	?	3%	?	-2%	.	.
SMILES	HCMV inh	FMDV inh	HCV inhibitor	SARS PLP yeast	Lassa entry inh	Marburg entry inh
Cc1sc(NC(=O)COc2cccc(-n3cnnn3)c2)c(C#N)c1C	-62*	3%	-23%	5%	-8%	?
C=CCC[C@H](Cc1ccc(F)cc1)C(=O)OC[C@H](C)NC(=O)[C@H](CC=C)CC(=O)NCCO	-69*	-14%	5%	-11%	.	.
C[C@H](CO)N1C[C@H](C)[C@@H](CN(C)S(=O)(=O)c2cn(C)cn2)Oc2c(NS(=O)(=O)c3ccc(F)cc3)cccc2C1=O	-17	13%	6%	-3%	.	.
CC(c1nc2ccccc2c(=O)[nH]1)N1CCCN(S(=O)(=O)c2ccc(F)cc2)CC1 (stereo not drawn)	-17	?	?	2%	.	.
COC(=O)c1cc2c(s1)-c1cc(F)ccc1OC2	-66*	31%	13%	1%	?	1%
COc1ccc(/C=N/Nc2cc(C)nc(-n3nc(C)cc3C)n2)cc1	-99*	32µM*	?	?	?	16µM*
CCc1nc2ccccc2c(C(=O)OCc2nc3ccccc3c(=O)[nH]2)c1C	12	-21%	?	-13%	?	3.5µM*
CC(=O)N1c2ccccc2[C@H](C)[C@H]1C	28	10%	4%	-2%	.	.
Cc1ccc(NC(=O)CN(C)C(=O)c2ccccc2Sc2ccccc2C#N)cc1	1	3%	?	-3%	?	?
CN1CCC(N(C)C(=O)COc2ccccc2Cl)CC1	36	-3%	-4%	-3%	14%	15%
Cc1ccc(S(=O)(=O)N2CCCC2C(=O)Nc2ccc(Br)cc2)cc1 (stereo not drawn)	-61*	-19%	.	.	11%[46.1 µM]	-4%[46.1 µM]
COc1cc(NC(=O)c2cc3c(C)nc4ccccc4c3o2)cc(OC)c1OC	-24	0%	?	-8%	.	-4%
COc1ccc(C2=NS(=O)(=O)N(C)C(C(=O)Nc3ccc4c(c3)OCO4)=C2)cc1OC	9	?	13µM*	6%	.	.
O=C(CCCN1C(=O)/C(=C/c2ccc(F)cc2)SC1=S)NCCCn1ccnc1	-67*	15%	-3%	-2%	-16%[46.1 µM]	-1%[46.1 µM]
CSCCCN1CCC(n2nccc2NC(=O)CCCc2ccccc2)CC1	5	6%	?	-3%	9%	-20%
Cn1c(NC(=O)c2ccccc2C(F)(F)F)cc(=O)n(C)c1=O	-66*	-18%	10%	13%	.	.
CCC(=O)N1c2ccccc2C(C)(c2ccccc2)CC1(C)C (stereo not drawn)	-5	1%	.	.	18%[46.1 µM]	-24%[46.1 µM]
Cc1ccc(-n2cc(C(=O)Oc3ccc(F)cc3)c3ccccc3c2=O)cc1	-27	-23%	.	.	?	.
CC(=NNc1ccc2ccccc2n1)c1ccccc1O	-61*	?	?	.	3.2µM*	?
CCOC(=O)c1cccc(Nc2nc(-c3cccnc3)nc3ccccc23)c1	-21	28µM*	?	-3%	?	?
COc1ccc(CCNC(=O)C2CCN(C(=O)NC3CCCCC3)CC2)cc1	8	-15%	8%	23%	-1%	-1%
Cc1cc(C(=O)COC(=O)Cc2n[nH]c(=O)c3ccccc23)c(C)n1-c1ccc2c(c1)OCCO2	-77*	?	-27%	-2%	-14%	8%
O=C(CC1CCCCC1)NCc1nc(-c2ccccc2)no1	12	22%	10%	2%	.	.
Cc1[nH]c2ccccc2c1/C=N/Nc1nncn1N	-64*	59%	-29%	-3%	.	?
